PubChem BioAssay (NCATS)
Results filed as inconclusive are left out. The source made the active and inactive calls. The call rests on the fitted dose curve; in most records, active means well fitted curve in the direction sought with a large enough effect; inconclusive means small, poorly fitted or top-dose-only effect, or another doubt; inactive means no such curve, though single readings can be large; an effect the other way counts as inactive or inconclusive.

Tests used:
[1] = Quantitative High-Throughput drug screen in 47 multiple myeloma cell lines against the NCATS MIPE library collection: KHM11_PLB cell viability assay (AID 1918962); further: nearly all actives have a fitted effect of over 35% in size
Procedure, shortened: (§1)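 Approved and investigational drugs from MIPE 4.0 were added by pin tool to 500 cells per well. After 48 hours at 37C, ATP-based CellTiter-Glo luminescence indicated remaining viability.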

[2] = Quantitative High-Throughput drug screen in 47 multiple myeloma cell lines against the NCATS MIPE library collection: JIM1_ECACC cell viability assay (AID 1918964)
Procedure, shortened: (§2)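 CellTiter-Glo luminescence (ATP) after 48 h compound exposure, 37C/5% CO2; 500 cells/well; MIPE 4.0 approved/investigational drugs pinned in; DMSO = 100%, media only = 0% viability.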

[3] = Quantitative High-Throughput drug screen in 47 multiple myeloma cell lines against the NCATS MIPE library collection: INA6_PLB cell viability assay (AID 1918965; further: nearly all actives have a fitted effect of over 55% in size)
Procedure, shortened: (§3)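 Inhibition of cell viability is measured here. Each line was plated at 500 cells per well, treated with MIPE 4.0 drugs, kept 48 hours at 37C, then assayed for ATP content by CellTiter-Glo luminescence.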

[4] = Quantitative High-Throughput drug screen in 47 multiple myeloma cell lines against the NCATS MIPE library collection: JJN3_DSMZ cell viability assay (AID 1918966; further: nearly all actives have a fitted effect of over 50% in size)
Procedure, shortened: as §2

[5] = Quantitative High-Throughput drug screen in 47 multiple myeloma cell lines against the NCATS MIPE library collection: H1112_PLB cell viability assay (AID 1918967; further: nearly all actives have a fitted effect of over 30% in size)
Procedure, shortened: as §2

[6] = Quantitative High-Throughput drug screen in 47 multiple myeloma cell lines against the NCATS MIPE library collection: KMS27_JCRB cell viability assay (AID 1918970); conditions: KMS27 myeloma cells, CellTiter-Glo ATP viability, 48 h; viability (% of DMSO): at 45.8 µM (top of the series); further: nearly all actives have a fitted effect of over 30% in size
Procedure, shortened: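 Myeloma cells (500 per well) were exposed to MIPE 4.0 compounds for 48 h at 37 °C, 5% CO2; viability was read as ATP luminescence with CellTiter-Glo, normalized to DMSO-only (100%) and media-only (0%) wells.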

[7] = Quantitative High-Throughput drug screen in 47 multiple myeloma cell lines against the NCATS MIPE library collection: KMS12BM_JCRB cell viability assay (AID 1918971); further: nearly all actives have a fitted effect of over 35% in size
Procedure, shortened: (§4)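 Viability readout: CellTiter-Glo luminescence following 5 min room-temperature incubation with reagent. Prior exposure: 48 h, 37C, humidified 5% CO2, 500 cells per well.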

[8] = Quantitative High-Throughput drug screen in 47 multiple myeloma cell lines against the NCATS MIPE library collection: KMS12PE_JCRB cell viability assay (AID 1918972); further: nearly all actives have a fitted effect of over 30% in size
Procedure, shortened: as §3

[9] = Quantitative High-Throughput drug screen in 47 multiple myeloma cell lines against the NCATS MIPE library collection: MMM1_PLB cell viability assay (AID 1918976); further: nearly all actives have a fitted effect of over 35% in size
Procedure, shortened: (§5)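 ATP-based luminescence (CellTiter-Glo, 5 min RT incubation) quantified surviving cells following two days' treatment with MIPE 4.0 agents at 37 °C, 5% CO2.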

[10] = Quantitative High-Throughput drug screen in 47 multiple myeloma cell lines against the NCATS MIPE library collection: NCIH929_DSMZ cell viability assay (AID 1918978); further: nearly all actives have a fitted effect of over 35% in size
Procedure, shortened: as §5

[11] = Quantitative High-Throughput drug screen in 47 multiple myeloma cell lines against the NCATS MIPE library collection: JIM3_ECACC cell viability assay (AID 1918963; further: nearly all actives have a fitted effect of over 35% in size)
Procedure, shortened: as §1

[12] = Quantitative High-Throughput drug screen in 47 multiple myeloma cell lines against the NCATS MIPE library collection: KMS20_JCRB cell viability assay (AID 1918973); further: nearly all actives have a fitted effect of over 45% in size
Procedure, shortened: as §2

[13] = Quantitative High-Throughput drug screen in 47 multiple myeloma cell lines against the NCATS MIPE library collection: KMS26_JCRB cell viability assay (AID 1918975); further: nearly all actives have a fitted effect of over 45% in size
Procedure, shortened: as §4

[14] = Quantitative High-Throughput drug screen in 47 multiple myeloma cell lines against the NCATS MIPE library collection: Karpas25_ECACC cell viability assay (AID 1918968; further: nearly all actives have a fitted effect of over 35% in size)
Procedure, shortened: as §2

[15] = Quantitative High-Throughput drug screen in 47 multiple myeloma cell lines against the NCATS MIPE library collection: MOLP8_DSMZ cell viability assay (AID 1918977); further: nearly all actives have a fitted effect of over 45% in size
Procedure, shortened: as §5

[16] = Quantitative High-Throughput drug screen in 47 multiple myeloma cell lines against the NCATS MIPE library collection: OCIMY1_PLB cell viability assay (AID 1918979); further: nearly all actives have a fitted effect of over 35% in size
Procedure, shortened: as §5

[17] = Quantitative High-Throughput drug screen in 47 multiple myeloma cell lines against the NCATS MIPE library collection: MM1S_ATCC cell viability assay (AID 1918980); further: nearly all actives have a fitted effect of over 45% in size
Procedure, shortened: as §5

[18] = Quantitative High-Throughput drug screen in 47 multiple myeloma cell lines against the NCATS MIPE library collection: MM1R_ATCC cell viability assay (AID 1918981); further: nearly all actives have a fitted effect of over 35% in size
Procedure, shortened: as §5

[19] = Quantitative High-Throughput drug screen in 47 multiple myeloma cell lines against the NCATS MIPE library collection: KMS21BM_JCRB cell viability assay (AID 1918974); conditions: ATP luminescence, 48 h; viability: at 45.8 µM (top of the series)
Procedure, shortened: as §2

Measured: Potency
Potency means the concentration at half of the fitted maximal effect.

CC(Cc1ccc(O)c(O)c1)(NN)C(=O)O (configuration not stated)
active: [4] 23500 nM | [7] 26400 nM | [9] 11800 nM
inactive: [1] | [2] | [3] | [5] | [6] | [8] | [10]

O=C(O)[C@H](CC(=O)N1C[C@@H]2CCCC[C@H]2C1)Cc1ccccc1
inactive: [1] | [11] | [4] | [5] | [12] | [13] | [10]

CC(=O)NCC(=O)N1[C@H]2CC[C@H]1c1cc(Nc3ncc(C(F)(F)F)c(NC4CCC4)n3)ccc12
active: [11] 1180 nM | [2] 332 nM | [3] 935 nM | [4] 2640 nM | [5] 16600 nM | [14] 1870 nM | [6] 166 nM | [7] 9350 nM | [8] 105 nM | [12] 1320 nM | [13] 5260 nM | [9] 1660 nM | [15] 2640 nM | [10] 935 nM | [16] 14800 nM | [17] 3320 nM | [18] 2350 nM

CC(C(C)N1CC(=O)NC(=O)C1)N1CC(=O)NC(=O)C1 (configuration not stated)
inactive: [1] | [11] | [5] | [14] | [12] | [10] | [16] | [17]
active: [7] 590 nM | [8] 1320 nM | [19] 332 nM | [15] 10.5 nM

CC(C)OC(=O)[C@H](C)N[P@](=O)(OC[C@H]1O[C@@H](n2ccc(=O)[nH]c2=O)[C@](C)(F)[C@H]1O)Oc1ccccc1
inactive: [1] | [11] | [3] | [14] | [6] | [8] | [13] | [15] | [16] | [17]
active: [7] 1660 nM

C=C(C)[C@@H]1CC[C@]2(C)CC[C@]3(C)[C@H](CC[C@@H]4[C@@]5(C)CC[C@H](O)C(C)(C)[C@H]5CC[C@]43C)[C@@H]12
not listed: [1] | [9] | [16] | [17] | [19]
inactive: all other assays above

CCN1CCN(C(=O)N[C@H](C(=O)N[C@@H]2C(=O)N3C(C(=O)O)=C(CSc4nnnn4C)CS[C@@H]23)c2ccc(O)cc2)C(=O)C1=O
inactive: [1] | [11] | [5] | [14] | [12] | [13] | [10] | [16]

Cc1noc(-c2ccc(CSCCC(=O)O)cc2)c1NC(=O)OC(C)c1ccccc1Cl (configuration not stated)
inactive: [1] | [11] | [5] | [7] | [13] | [15] | [10] | [17] | [18]

CC(=O)NC(CS)C(=O)O (configuration not stated)
inactive: [1] | [11] | [5] | [14] | [12] | [10]
active: [3] 2960 nM | [9] 18700 nM

O=C(NNC(=O)c1ccc(CNS(=O)(=O)c2ccc(F)c(Cl)c2)cc1)c1ccccc1
inactive: [1] | [11] | [4] | [14] | [6] | [12] | [15] | [10] | [16]

C[C@H](NC(=O)Cc1cc(F)cc(F)c1)C(=O)N[C@H](C(=O)OC(C)(C)C)c1ccccc1
active: [7] 4690 nM
inactive: [1] | [5] | [14] | [6] | [8] | [13] | [10] | [16] | [17] | [18]

O=C1NC(O)CCN1[C@@H]1O[C@H](CO)[C@H](O)[C@H]1O (some centres not stated)
not listed: [2] | [3] | [4] | [7] | [9] | [12] | [17] | [19]
inactive: all other assays above

C[C@H](CCC(=O)O)[C@H]1CCC2C3C[C@H](O)[C@@H]4C[C@H](O)CC[C@]4(C)C3CC[C@@]21C (some centres not stated)
inactive: [1] | [2] | [3] | [5] | [8] | [12] | [13] | [10] | [16] | [17]
active: [9] 833 nM

Oc1cc(-c2nc(-c3ccccc3)[nH]c2-c2ccncc2)ccc1Cl
active: [1] 1180 nM | [11] 20900 nM | [4] 18700 nM | [14] 2960 nM | [6] 2640 nM | [7] 20900 nM | [8] 14800 nM | [12] 8330 nM | [19] 3320 nM | [13] 16600 nM | [15] 16600 nM | [16] 10500 nM | [17] 4690 nM | [18] 14800 nM
